Several values for one entry are separate records, joined by “and”; a condition that tells them apart may be missing. Identical values can stand only once. Inconclusive results are not listed. Unmarked numbers belong to inactive results. Activity calls are given as the source filed them. Calls follow the shape of the dose curve; as a rule, active = well fitted cell-killing curve with a large enough effect in the repeat runs; inconclusive = weak or mixed curves; inactive = flat fitted curve, though single readings scatter.
Assay: qHTS assay to identify small molecule antagonists of the estrogen related receptor (ERR) signaling pathway from Tox21 library - cell viability counter screen (AID 1224834); also: nearly all actives have a fitted effect of over 30% in size
Details: ERR reporter cells viability, CellTiter-Fluor, 17.5 h; series mostly up to 92.4 µM; viability change, negative = cytotoxic: at the top concentration
Text: National Center for Advancing Translational Sciences [NCATS]
NIH Chemical Genomics Center [NCGC]
U.S. Environmental Protection Agency [EPA]
National Institutes of Environmental Health Sciences [NIEHS]
National Toxicology Program [NTP]
U.S. Food and Drug Administration [FDA]
Estrogen related receptors (ERRs), the first orphan nuclear receptors discovered, play an important role in the control of cellular energy metabolism. ERRs are required for high-energy production in response to the environmental challenges. ERR-alpha was also identified as an adverse marker for breast cancer progression; ERR-alpha-positive tumors have a poor prognosis. To screen and to identify environmental compounds that perturb the ERR signaling pathways could provide valuable information for potential therapeutic or preventive measures in the treatment of metabolic disease. To differentiate true ERR antagonists or agonist from cytotoxic substances, the assay is multiplexed with cell viability assay.
Tox21 Assay Protocol Summary:
The ERR cells were dispensed at 2,000 cells/5 ul/well in 1536-well white plates using a Multidrop dispenser. After the assay plates were incubated at a 37 C/5% CO2 incubator for 6 hours, 23 nL of compounds dissolved in DMSO, positive and negative controls or DMSO only was transferred to the assay plate by a pin tool. The plates were incubated at 37 C for 17.5 hours. 1 ul/well of CellTiter-Fluor reagent was added into the assay plates using a Flying Reagent Dispenser. After 30-minute incubation at 37 C/5% CO2, the fluorescence intensity in the plates was measured using a ViewLux plate reader.
% is scaled to controls: 0 for no effect and ±100 for the full control effect; potency is read from the fitted curve at half-maximal effect.

Question: For CCOC(=O)Cn1cccc1-c1nc(-c2ccc(OC)cc2)c(-c2ccc(OC)cc2)s1, which “viability change, negative = cytotoxic” value is on record?
Answer: -9.6% [at 42.5 µM]

Question: Which “viability change, negative = cytotoxic” value does the source give for O=C(O)CCN(C1(C(=O)NO)CCCC1)S(=O)(=O)c1ccc(Oc2ccc(F)cc2)cc1 here?
Answer: 4.69%

Question: With C=Cc1cccc(C)c1 as the compound, how does the Potency read?
Answer: inactive

Question: Which Potency does the source give for C=CC(=O)Nc1cc2c(Nc3ccc(F)c(Cl)c3)ncnc2cc1OCCCN1CCOCC1 here?
Answer: 23.7 µM (active)

Question: For O=C1C(c2[nH]c3ccc(S(=O)(=O)O)cc3c2O)=Nc2ccc(S(=O)(=O)O)cc21, which “viability change, negative = cytotoxic” value is on record?
Answer: -1.48%

Question: For CCC(CC)(CC(=O)Nc1cccc(/C=C/c2nc(C3CCC3)cs2)c1)C(=O)O, which “viability change, negative = cytotoxic” value is on record?
Answer: -8.95% [at 42.5 µM]

Question: For c1ccsc1, which “viability change, negative = cytotoxic” value is on record?
Answer: 0.0711%

Question: For CC/C=C\CCCCCO, which “viability change, negative = cytotoxic” value is on record?
Answer: 2.68%

Question: With C=C(C)c1cccc(C(=C)C)c1 as the compound, how does the “viability change, negative = cytotoxic” value read?
Answer: 1.08%

Question: With NC(=S)NC(N)=S as the compound, how does the “viability change, negative = cytotoxic” value read?
Answer: -2.67%

Question: With CCCCCCOC(=O)C(C)CC (stereo not given) as the compound, how does the “viability change, negative = cytotoxic” value read?
Answer: -2.33%

Question: With CC1(C)CCC[C@]2(C)[C@H]3CCO[C@]3(C)CC[C@@H]12 as the compound, how does the “viability change, negative = cytotoxic” value read?
Answer: -7.08%

Question: With Nc1cc(Cl)c(O)c(Cl)c1 as the compound, how does the “viability change, negative = cytotoxic” value read?
Answer: -8.17%

Question: With CC1(C)CCC[C@]2(C)[C@H]3CC(=O)O[C@]3(C)CC[C@@H]12 as the compound, how does the “viability change, negative = cytotoxic” value read?
Answer: -7.21%

Question: For O=C(Nc1ccc2c(O)c(N=Nc3ccc(N=Nc4ccc(S(=O)(=O)O)cc4)cc3)c(S(=O)(=O)O)cc2c1)c1ccccc1, which Potency is on record?
Answer: 24.3 µM (active)

Question: With CCCCCCCC as the compound, how does the “viability change, negative = cytotoxic” value read?
Answer: 9.03%

Question: With CC(=O)[C@H]1CC[C@H]2[C@@H]3CCC4=CC(=O)CC[C@]4(C)[C@H]3CC[C@]12C as the compound, how does the Potency read?
Answer: 30.5 µM (active) and 30.6 µM (active)

Question: Which “viability change, negative = cytotoxic” value does the source give for OCC(F)(F)F here?
Answer: 2.37%

Question: For CC(=O)CC(=O)Nc1ccc(S(=O)(=O)O)cc1, which “viability change, negative = cytotoxic” value is on record?
Answer: -0.226%

Question: With OC1CCCc2ccccc21 (stereo not given) as the compound, how does the “viability change, negative = cytotoxic” value read?
Answer: -0.475%

Question: Which “viability change, negative = cytotoxic” value does the source give for C#Cc1ccc(-c2ccccc2F)cc1 here?
Answer: -0.888% [at 42.5 µM]

Question: For CC1=CCC(=C(C)C)CC1, which “viability change, negative = cytotoxic” value is on record?
Answer: -1.48%

Question: Which “viability change, negative = cytotoxic” value does the source give for Cc1c(C)c2c(c(C)c1O)CC[C@@](C)(CCC[C@H](C)CCC[C@H](C)CCCC(C)C)O2 here?
Answer: -0.0411%

Question: Which “viability change, negative = cytotoxic” value does the source give for Cc1c(C)c([N+](=O)[O-])c(C(C)(C)C)c([N+](=O)[O-])c1C here?
Answer: -3.62%

Question: With NC[C@H]1O[C@H](O[C@H]2[C@H](O[C@@H]3O[C@H](CO)[C@@H](O)[C@H]3O)C(O)[C@H](N)C[C@@H]2N)[C@H](N)[C@@H](O)[C@@H]1O (stereo not given in full) as the compound, how does the viability change, negative = cytotoxic read?
Answer: 2.75% [at 8.39 µM]

Question: With Clc1sc(Cl)c(Cl)c1Cl as the compound, how does the “viability change, negative = cytotoxic” value read?
Answer: 1.8%

Question: Which viability change, negative = cytotoxic does the source give for O=C(O)O here?
Answer: -2.55% [at 8.39 µM]

Question: With O=[N+]([O-])c1ccc(F)c(Cl)c1 as the compound, how does the “viability change, negative = cytotoxic” value read?
Answer: -4.67%

Question: With FC(F)(F)c1cccc(Cl)c1 as the compound, how does the “viability change, negative = cytotoxic” value read?
Answer: -1.58%

Question: Which Potency does the source give for CCO[C@@H]1O[C@H](C(COCc2ccccc2)OCc2ccccc2)[C@H](OCc2ccccc2)[C@H]1O (stereo not given in full) here?
Answer: 26.6 µM (active)

Question: Which “viability change, negative = cytotoxic” value does the source give for O=C(O)Cc1ccccc1Nc1c(Cl)cccc1Cl here?
Answer: 1.23% [at 42.5 µM]

Question: Which “viability change, negative = cytotoxic” value does the source give for Cc1cc(C(C)(C)C)c(O)c(C)c1Cn1c(=O)n(Cc2c(C)cc(C(C)(C)C)c(O)c2C)c(=O)n(Cc2c(C)cc(C(C)(C)C)c(O)c2C)c1=O here?
Answer: -6.09%

Question: For CCCC[P+](C)(CCCC)CCCC, which “viability change, negative = cytotoxic” value is on record?
Answer: 1.07%

Question: For O=c1[nH]c(=O)n([C@H]2C[C@H](O)[C@@H](CO)O2)cc1F, which “viability change, negative = cytotoxic” value is on record?
Answer: -5.39% [at 42.5 µM]

Question: With Oc1c(I)cc(Cl)c2cccnc12 as the compound, how does the Potency read?
Answer: 24.3 µM (active) and 26.6 µM (active)

Question: For CCCCCCCCCCCCCCCC[N+](C)(C)CC, which Potency is on record?
Answer: 30.7 µM (active) and 23.7 µM (active)

Question: For COC(=O)c1ccccc1OC, which “viability change, negative = cytotoxic” value is on record?
Answer: 0.0293%

Question: Which “viability change, negative = cytotoxic” value does the source give for CN(C)Cc1cc(C(C)(C)C)c(O)c(C(C)(C)C)c1 here?
Answer: -7.65%

Question: With Clc1nnc(Cl)c2ccccc12 as the compound, how does the “viability change, negative = cytotoxic” value read?
Answer: 1.85%

Question: With Cc1ccc(-c2ccccc2)cc1 as the compound, how does the “viability change, negative = cytotoxic” value read?
Answer: -3.71%
